Compound activity from PubChem BioAssay.
The full list was thinned out, with hits kept by preference.
Dicer processing – blocks human Dicer maturation of pre-miR-21 | actives 6% (n = 47,000) | z-score at 25 µM | cat-ELCCA pre-miR-21 Dicer processing, chemiluminescence; hits give high values | Q9UPY3; in the data active = z-score above about 3, passing the limit was not always enough;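 note: plate controls were vehicle for no effect and no enzyme for full effect; higher signal means more uncleaved substrate so more Dicer inhibition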
An asterisk follows results filed as active.

SMILES	Dicer processing
CC1=C(C(=O)OCCOc2ccccc2)C(c2ccc3c(c2)OCO3)C2=C(CCCC2=O)N1 (stereo not given)	0.59
CCOC(=O)c1c(NC(=O)Nc2sc(C)c(-c3ccccc3)c2C(=O)OCC)sc(C)c1-c1ccccc1	-1.72
CCCCC(C(N)=O)C1=NC(C)(C)Cc2ccccc21 (stereo not given)	0.96
CCOC(=O)N1CCN(CC(O)COc2c(C)cc(C)cc2C)CC1 (stereo not given)	3.29*
NC(=S)N/N=C/c1cn(-c2ccccc2)nc1-c1ccc(Cl)cc1	-1.11
CC(=O)C(C)(C)OC(=O)NCCc1ccccn1	-0.94
CC(C)(C)NC(=S)NNC(=O)c1ccc(-c2ccc(Cl)cc2)s1	-0.16
O=C(Nc1c(-c2ccccc2)nc2ccc(Cl)cn12)c1ccco1	1.28
CCCCc1ccc(NC(=O)CSc2cccc(Cl)c2Cl)c(C)c1	-1.13
Cc1cccc(N=C(NO)c2ccccc2)c1	-3.79
Cn1c2c(c(=O)n(C)c1=O)C(CC(=O)Nc1ccc(Cl)cc1)C(=O)N2 (stereo not given)	1.11
COc1ccc(C2CC(=O)C3=C(C2)Nc2ccccc2NC3c2coc3ccc(Cl)cc3c2=O)cc1 (stereo not given)	1.84
COc1ccc(/C(O)=C2\C(=O)C(=O)N(c3nnc(C)s3)C2c2ccc(F)cc2)cc1 (stereo not given)	0.32
N#Cc1c(-c2cccnc2)c2c([nH]c1=O)-c1ccccc1SC2	0.62
Cc1cc(C)n2ncc(/C(N)=N/OC(=O)c3ccccc3Cl)c2n1	-3.8
C=CCSc1nnc2c3sc4nc(N5CCOCC5)c5c(c4c3ncn12)CC(C)(C)OC5	1.7
O=S(=O)(c1ccc2ccccc2c1)N1CCN(C2CCN(Cc3ccccc3)CC2)CC1	3.18*
Cc1cc(NS(=O)(=O)c2ccc(NS(=O)(=O)c3cc(C)c(Cl)cc3Cl)cc2)no1	-0.3
COC(=O)C1=C(C)NC2=C(C(=O)c3ccccc32)C1c1ccc2c(c1)OCO2 (stereo not given)	1.12
CCOC(=O)c1cc(CC)sc1NC(=S)Nc1ccccc1C(F)(F)F	-0.97
O=C(Nc1nc2c(s1)CCc1ccccc1-2)c1ccc(F)c(Cl)c1	3.72*
COc1ccccc1N=C(N)SCc1ccccc1	5.87*
O=S(=O)(CCS(=O)(=O)c1cccs1)c1ccc(Cl)cc1	-0.66
CC1(C)C(=O)OC(C(=O)c2ccc(-c3ccccc3)cc2)C(C)(C)C1=O (stereo not given)	-0.53
Cc1nc2ccc(Cc3ccc4nc(C)[nH]c4c3)cc2[nH]1	5.04*
SMILES	Dicer processing
CCc1cccc(C)c1NC(=O)NNC(=O)Cc1nc(-c2ccccc2)sc1C	2.64
c1ccc2sc(SCCCCSc3nc4ccccc4s3)nc2c1	-1.35
Clc1ccccc1CN1CCN(Cc2c[nH]c3ccccc23)CC1	4.48*
Cc1c(C)c(C)c(CSC(N)=Nc2ccc(F)cc2)c(C)c1C	3.29*
COc1cc2c(cc1OC)C(C)N(S(=O)(=O)c1ccc(Cl)cc1)CC2 (stereo not given)	0.31
O=C(O)CSCC(=O)NCc1csc2ccc(Cl)cc12	-2.43
O=[N+]([O-])c1cc(Cl)ccc1S(=O)(=O)c1ccccc1	-0.87
CCOC(=O)c1cnn(C)c1NC(=O)C(Cl)Cl	-0.33
CC(CC(=O)O)CC(=O)NCc1ccc(Cl)cc1 (stereo not given)	3.27*
CC1=C(C(=O)Nc2cccc(C)n2)C(c2ccc(Br)cc2)C2=C(CC(C)(C)CC2=O)N1 (stereo not given)	2.52
COc1ccc(-c2c(C)n[nH]c2C)c(C(=O)O)c1	0.3
CC1(C)OC(=O)c2ccccc2-c2ccccc21	0.83
CN1CCOC(c2ccccc2)c2ccccc2C1 (stereo not given)	0.53
CC(=O)NNC(=O)C(C)n1nnc(-c2cc(C(F)(F)F)cc(C(F)(F)F)c2)n1 (stereo not given)	-0.56
O=C1CC(NC2CCN(c3ncc(C(F)(F)F)cc3Cl)CC2)C(=O)N1c1ccc(F)cc1 (stereo not given)	-1.35
O=C(c1ccc(Cl)cc1)c1cnc2ccccc2c1-c1ccccc1	-0.61
CCOC(=O)N1CCc2c(sc(NC(=O)CN3CCc4ccccc43)c2C#N)C1	5.26*
CC(=O)N[C@@H](C(N)=S)[C@@H](OC(C)=O)[C@H](OC(C)=O)[C@@H](COC(C)=O)OC(C)=O	0.48
Cc1ccccc1NC(=O)/C=C/C(=O)O	-0.63
CN1C2CCC1CC(NC(=O)CSc1nnc(N)s1)C2 (stereo not given)	0.93
Cc1cc2nc(NC3=NCN(Cc4ccc5c(c4)OCO5)CN3)nc(C)c2cc1C	3.21*
Cc1ccc2c(c1)C(O)(CC(=O)c1ccc(C)o1)C(=O)N2 (stereo not given)	1.51
COc1nc2c(c(-c3ccc(Cl)cc3Cl)c1C#N)Cc1ccccc1-2	-0.49
COc1oc(-c2ccc(C)cc2)nc1C(F)(F)F	4.29*
Cc1ccc(/C(O)=C2/C(=O)C(=O)N(c3cccnc3)C2c2ccc(O)cc2)cc1 (stereo not given)	-0.09
SMILES	Dicer processing
Oc1ccc(Nc2nc(-c3ccccc3)nc3ccccc23)cc1	2.24
COc1cc(C(=O)NNC(=O)Cc2nc(-c3ccccc3)sc2C)cc(OC)c1OC	0.28
O=C(OCc1ccc(Oc2ccc(Cl)cc2Cl)c([N+](=O)[O-])c1)c1ccc(Cl)cc1	0.36
CCOC(=O)c1c(-c2ccccc2)c2oc3ccccc3c2[nH]c1=O	3.09*
Cc1cc2nc(NCCO)n(CCOc3ccccc3)c2cc1C	3.7
CSc1nc(N)nc2sc(C(=O)c3ccc(Cl)cc3)c(N)c12	0.5
CSC1=C(C#N)C(=O)NC(c2cccc3ccccc23)S1 (stereo not given)	0.89
CCOC(=O)c1c(NC(=O)c2ccco2)sc2c1CCC(C(C)(C)C)C2 (stereo not given)	0.15
COc1cc(C(Sc2ccccc2)Sc2ccccc2)cc(OC)c1OC	-0.32
CC(C)(O)C#Cc1ccc(/C=N/Nc2ccccc2)cc1	0.95
CCN(/C=C/c1nnnn1-c1ccc(Br)cc1)CC	-0.37
CCOC(=O)c1cc(CC)sc1NC(=S)Nc1cccc(Cl)c1	7.09*
O=C(Nc1ccc(S(=O)(=O)Nc2ncccn2)cc1)N1c2ccccc2Sc2ccccc21	0.16
CC1(C)SC([C@@H](O)[C@H](O)[C@H](O)CO)N[C@H]1C(=O)O (stereo not given in full)	-1.56
COc1ccc2oc(C(=O)c3ccc(Cl)c(C)c3)cc2c1	-0.49
COCCCN1C(=O)C(=O)/C(=C(\O)c2ccccc2)C12C(=O)N(C)c1ccccc12 (stereo not given)	3.9*
CC(c1ccccc1)N1CNc2c(c(=O)n(C)c(=O)n2C)C1 (stereo not given)	0.51
COc1ccc(C2Nc3ccccc3-c3cc(C)nn32)c(OC)c1 (stereo not given)	0.44
Cc1cc([N+](=O)[O-])ccc1S(=O)(=O)NNC(=O)CSc1nc2cccnc2s1	0.06
CCOC(=O)c1sc(SCc2ccccc2)c(S(=O)(=O)C(C)C)c1N	-1.15
COc1cc2c(cc1OC)C1=C(C#N)CN(c3ccc(C)c(C)c3)CN1CC2	4.51*
Cn1c(=O)[nH]c(=O)c2c1nc(NCCCO)n2CCCc1ccccc1	3.37*
C=CCOC(=O)c1sc(N2C(=O)c3oc4ccccc4c(=O)c3C2c2ccc(OC)cc2)nc1C (stereo not given)	0.21
Cc1ccc(-c2n[nH]c(=O)c3ccccc23)cc1	-0.19
O=C(O)c1ccc(Nc2nc(-c3cccnc3)cs2)cc1	6.61*
O=C(Nc1sc2c(c1C(=O)O)CCCC2)c1ccco1	0.04
c1ccc2sc(NC3=NCN(Cc4ccc5c(c4)OCO5)CN3)nc2c1	2.83
O=C(CSc1nnnn1-c1ccccc1)c1ccccc1	0.17
N=C(N)SCc1ccc(F)cc1	0.2
O=C1CC(c2ccc(Cl)cc2)c2cc3c(cc2N1)OCO3 (stereo not given)	3.59*
